Dicer inh: inhibitors of Dicer pre-microRNA processing, primary screen, biochemical, cat-ELCCA, chemiluminescence. cat-ELCCA pre-miR-21 Dicer processing; hits give high values. AID 1347074, 2019. Endoribonuclease Dicer (Homo sapiens), Q9UPY3. hit rate 6% among 47,000. z-score at 25 µM; in the data active = z-score above about 3, passing the limit was not always enough;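 note: plate controls were vehicle for no effect and no enzyme for full effect; higher signal means more uncleaved substrate so more Dicer inhibition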
An asterisk follows results filed as active. The sample as a whole holds a higher share of hits than the screen did.

SMILES	Dicer inh
O=C(CSc1nnc2ccccn12)Nc1ccc(-c2nc3ccccc3s2)cc1	3.5*
O=c1nc(-c2sc3ccccc3c2Cl)oc2ccccc12	-1.5
CCOC(=O)c1nc(Nc2ccc(OCC(C)C)cc2)c2ccccc2n1	-0.26
COCCCNC(=O)Cn1cnc2c1c(=O)n(C)c(=O)n2C	1.6
C=CCNC(=O)C(=O)NCCc1c[nH]c2ccccc12	3.7*
O=S(=O)(Cc1c(Cl)cccc1Cl)c1ccc(C(F)(F)F)cn1	-0.74
CCOc1nc(C)ccc1-c1noc(-c2ccc(OC)c(OC)c2)n1	0.4
Cn1c(SCc2ccccc2Cl)nnc1-c1cncc(C#Cc2ccccc2)c1	0
COc1ccc(COC(=O)C2=C(C)NC3=C(C(=O)CC(C)(C)C3)C2c2ccncc2)cc1 (stereo not given)	1.3
CC(C)c1ccc(/C=N/N=C2/NC(=O)C(CC(=O)O)S2)cc1 (stereo not given)	2.5
CCCC(=O)N(c1ccc2oc(=O)sc2c1)S(=O)(=O)c1cccs1	-1.1
Cc1ccc2c(N)c(C(=O)c3ccc(-c4ccccc4)cc3)sc2n1	3.2*
O=C(NCC1CC1)Nc1sccc1-n1cccc1	-3
CCOc1ccc(C)cc1S(=O)(=O)Nc1ccc(Cl)cn1	4.6*
CCOC(=O)C1=C(C)NC2=C(C(=O)CC(c3ccc(Cl)cc3)C2)C1c1ccc(OCC)cc1 (stereo not given)	3.4*
Cn1nccc1NS(=O)(=O)c1ccc(NS(=O)(=O)c2ccc(Cl)cc2)cc1	0.29
CCOC(=O)c1c(NC(=O)CC)sc2c1CCC2	1.4
Cc1cccc(-c2nnc(N)s2)c1	4.4*
CC1CN=C(SCc2ccc(Cl)cc2)N1 (stereo not given)	2.3
O=C(Nc1ccccc1)N1c2ccccc2CCc2ccccc21	0.06
CSC(=NCCSC(C)(C)C)NC#N	-0.94
c1ccc(-c2nsc(N3CCCC3)n2)cc1	3*
CSc1nnc2c(n1)OC(C)=Nc1ccccc1-2	0.37
CC(C)CNC(=O)N1c2ccccc2Sc2ccccc21	0.58
COc1ccc(OC)c(NS(=O)(=O)c2ccc(Cl)cc2)c1	1.2
SMILES	Dicer inh
C#CC1(NC(=O)/C=C/C(=O)O)CCCCC1	0.78
c1ccc2c(c1)N=C1CCCCC1C1(CCCCC1)N2 (stereo not given)	-0.49
NNC(=O)CSCCCN1CCN(c2cccc(Cl)c2)CC1	0.58
Cc1c2n(c3ccccc13)C/C(=C\c1ccccc1)C2=O	0.96
O=C1CSCC(=O)N1c1ccccn1	7.8*
CC1(C)CC(=O)C2=C(C1)Nc1ccccc1NC2c1c(F)cccc1Cl (stereo not given)	2.4
Cc1cc(C)c2c(c1)-c1cc(C)nn1C(c1ccc3c(c1)OCO3)N2 (stereo not given)	1.2
CC(=O)c1cc([N+](=O)[O-])c(Nc2ccccc2)s1	0.9
Cc1ccc(Cc2c(C)[nH]c3[nH]n(-c4ccccc4)c(=O)c3c2=O)cc1	-0.56
COc1ccccc1N1CCN(C(=O)C2CCCCC2)CC1	-0.28
C=CCn1c(-c2ccccc2Cl)n[nH]c1=S	1.3
CSc1ccsc1C1=NC(C)(C)CO1	-0.35
CN(C)/C=C1/N=C(c2ccccc2)OC1=O	1.1
Cc1ccc(NC(=O)c2ccsc2)cc1NS(C)(=O)=O	-2.1
CC(=O)c1ccccc1C(=O)c1ccccc1	-1.2
O=C(O)CCCc1ccc2ccc3cccc4ccc1c2c34	4*
C=CCN1C(=O)C2(/C(=C(/O)c3ccc(Cl)cc3)C(=O)C(=O)N2CCCOC)c2ccccc21 (stereo not given)	3.4*
CSc1c(CC(=O)Nc2ccccc2)n(C)c2ccccc12	3.7*
COc1cccc(C2Nc3cccc4cccc(c34)N2)c1O	0.69
COC(=O)c1cc(NS(=O)(=O)c2ccc(C)c3ccccc23)ccc1N1CCOCC1	0.72
NC1=Nc2ccc(Cl)cc2C1(O)c1ccccc1 (stereo not given)	-0.82
CCOC(=O)c1c(SC)nc2c(Cl)cccc2c1Sc1c(Cl)cccc1Cl	77
CCOC(=O)/C(=C\c1ccc([N+](=O)[O-])cc1)[N+](=O)[O-]	42
Clc1ccc(-c2nnc(NCCN3CCOCC3)c3ccccc23)cc1	1.6
CC(=O)OC[C@H]1OC[C@H](OC(C)=O)[C@@H](OC(C)=O)[C@H]1OC(C)=O	-0.56
SMILES	Dicer inh
CCc1cc2c(=O)c(-c3nc4ccccc4n3C)coc2c(CN(C)C)c1O	3.4*
COc1ccc(C2=NN(S(=O)(=O)c3ccc(C)cc3)C(c3cccc(OC)c3OC)C2)cc1OC (stereo not given)	-0.65
NS(=O)(=O)c1ccc(CCNC2CC(=O)N(c3ccc(Br)cc3)C2=O)cc1 (stereo not given)	0.22
COC(=O)c1cccc(OC(=O)c2sc3ccccc3c2Cl)c1	-0.72
NC(=O)c1cc(Br)cc2c1OCC2	0.04
Nc1c(C(=O)Nc2ccc(F)cc2)sc2nc(-c3ccncc3)ccc12	1.7
C#CCOC(=O)c1cccc(CSC(=N)N)c1	-1.5
COc1ccc(S(=O)(=O)Nc2ccc3oc4c(c3c2)C(=O)CCC4)cc1	0.14
O=C1ON=C(c2ccccc2)/C1=C1\SC(C(=O)c2ccccc2)=NN1c1ccccc1	3.5*
NC(=O)c1c(NC(=O)c2ccc(S(=O)(=O)N3CCCC3)cc2)sc2c1CCCC2	3.4*
CCN(CC)C(=O)c1sc2nc3c(cc2c1N)CCCCC3	0.28
CC1CCN(S(=O)(=O)c2ccc3[nH]c(=O)[nH]c3c2)CC1	0.37
CC(C)(C)SCc1cccc(C(=O)N2CCN(c3ncccc3C(F)(F)F)CC2)c1	-0.32
Cc1ccc(C)n1-c1ccsc1C(=O)NNC(=O)C(Cl)Cl	0.24
CN(C(=O)CCCN1C(=O)c2cccc3cccc(c23)C1=O)c1ccccc1	-0.03
N#CC1=C(OC(=O)c2ccc(Cl)cc2)c2ccc(Cl)cc2N(S(=O)(=O)c2ccc(Cl)cc2)CC1	-0.07
N#Cc1ccc(CO/N=C(\N)c2ccc(Cl)cc2)cc1	0.11
CC(C(=O)O)N1C(=O)CSC1=O (stereo not given)	-0.14
Cc1ccc(C(=O)n2nc(C)c(Sc3ncccn3)c2C)cc1	-0.27
Cc1ccc(N2CC(O)=C(c3nc4ccccc4c(=O)[nH]3)C2=N)c(C)c1	-0.23
CCOC(=O)NNC(=S)Nc1ccccc1	1.6
CSc1ccc(-c2c(-c3cccs3)cc(-c3ccc(Cl)cc3)n2C)cc1	0.36
CCOC(=O)c1sc(-c2ccccc2)nc1OC	1.7
CC1=CS(=O)(=O)c2ccc(Cl)cc21	4.3*
CCOC(=O)c1cc2c(NCc3ccc(Cl)cc3Cl)nccc2nc1C(F)(F)F	-4.5
